Out of some 52,000 compounds screened, about 1,700 (3.3%) were called active. The entries come from a sample that favours actives as a whole. Unmarked numbers belong to inactive results. Rule as the data show it: active = survival mostly below about 52% (no sharp cut-off); inactive = mostly above about 56%.
Test system: Wild type
Assay: S. aureus survival, RN4220 and DeltatarO strains – OD600, teichoic acid synthesis inhibitors, primary screen (AID 463173)
Conditions: S. aureus RN4220 wild type/DeltatarO growth, OD600, 18 h, stronger effect = lower value, screened at 18.75 µg/mL (by protocol)

SMILES	survival
Cc1c(NC(=O)C(C)(C)Oc2ccc(Cl)cc2)cccc1-c1nc2ncccc2o1	-3% (active)
COc1ccc(-c2cc(C(=O)N3CCN(c4ccc(F)cc4)CC3)no2)cc1OC	72%
O=C(CSc1ccccc1)N1CCc2c([nH]c3ccccc23)C1c1ccc(Cl)cc1 (centres undefined)	64%
CCc1ccccc1NC(=O)Cn1nnc(C(=O)NCc2cccs2)c1N	96%
CCCCn1c(SCC(=O)NCCCOC)nc2c(sc3ccccc32)c1=O	133%
Cc1cn2c(=O)cc(COc3ccc(NC(=O)c4cccc(F)c4)cc3)nc2s1	122%
COc1ccc(CNC(=O)c2cc(=O)[nH]c3ccc(S(=O)(=O)N4CCCC4)cc23)c(OC)c1	60%
C#CCNC(=O)NC1CCCN(S(=O)(=O)c2ccc(C)cc2)C1 (centres undefined)	112%
Cc1ccc(Nc2sc(C(=O)c3ccccc3)c(N)c2C(=O)NC(C)C)cc1	78%
CC(C)N(C(=O)CSc1nc2ccc(Cl)cc2[nH]1)c1ccccc1	81%
Cc1cn2c(=O)cc(COC(=O)c3ccc(NC(=O)COc4ccccc4F)cc3)nc2s1	85%
CCOc1ccc(CCNC(c2cccc(Cl)c2)c2nnc(-c3ccccc3)o2)cc1OCC (centres undefined)	89%
Cc1ccc(C(CC(=O)NCC2(c3ccccc3)CCCC2)c2ccccc2)c(O)c1 (centres undefined)	36%
CCc1ccc(C(=O)c2cn(CC(=O)Nc3ccc(OC)cc3)c3cc4c(cc3c2=O)OCCO4)cc1	89%
CCCCCOC(=O)CSc1ncnc2sc3c(c12)CCC(C)C3 (centres undefined)	-1% (active)
Cc1ccc(N(C)C(=O)Cn2cc(S(=O)(=O)N3CCCC3)c(S(=O)(=O)N3CCCC3)c2)cc1	73%
COc1ccc(OC)c(CNc2nc3ccc(C)cc3n3nnnc23)c1	85%
CCCCNC(=O)CN1C(=O)CSc2ccc(S(=O)(=O)N3CCC(C)CC3)cc21	92%
CC(C)Oc1ccc(CNC(=O)c2cccc(NC(=O)N3CCSc4ncccc43)c2)cc1	79%
CCSc1nsc(NC(=O)Nc2cccc(OC)c2)n1	95%
Cc1ccc(CNC(=O)c2c[nH]n3c(=O)c(Cc4ccc(F)cc4Cl)c(C)nc23)cc1	-15% (active)

SMILES	survival
CCOC(=O)CSc1nc2c(sc3ccccc32)c(=O)n1CCc1ccccc1	75%
Cc1cccc(N2CCN(C(=O)C3CCN(Cc4nc(-c5ccc(Cl)cc5)oc4C)CC3)CC2)c1C	47%
Cc1ccc(CNC(=O)Nc2cc(C(=O)NCc3cccc(F)c3)ccc2N2CCCC2)cc1	128%
COc1ccc(Cn2ccc3nc(C)c(C(=O)Nc4ccc(OC)cc4)cc3c2=O)cc1	85%
COc1cccc(NC(=O)Cn2c(=O)n(CCCCC(=O)NCc3ccc4c(c3)OCO4)c(=O)c3ccccc32)c1	92%
Cc1ccc(OCc2nc3ccccc3n2CC(C)C)cc1	-1% (active)
CCNc1nc(NCC)nc(N(n2cnnc2)S(=O)(=O)c2ccc(C)cc2)n1	45%
O=C(COCc1cc(-c2cccs2)on1)N1CCN(c2cccc(Cl)c2)CC1	10% (active)
CSc1ncc(C(=O)NCc2ccccc2)c(-c2ccccc2)n1	10% (active)
CCOc1ccc(NC(=O)CSc2nnc(-c3ccc(C)cc3)c(-c3ccc(C)cc3)n2)cc1	115%
CCCCNC(=O)C1CCN(c2nc3ccccc3nc2C(F)(F)F)CC1	82%
O=C(c1cnc2c(c1)COc1ccccc1-2)c1ccccc1O	5% (active)
CC(C)c1ccc(OCC(=O)Nc2cc(-c3nc4ncccc4o3)ccc2Cl)cc1	128%
COc1ccc(CCNC(=O)c2ccc3c(c2)ncn3-c2ccc(C(C)C)cc2)cc1OC	80%
Cc1ccc(Nc2c3c(nc4nncn24)CCC3)cc1C	76%
COc1cc2ccccc2cc1C(=O)Nc1cccc(-c2nc3cc(C)ccc3o2)c1C	75%
CN(Cc1ccccc1)S(=O)(=O)c1ccc(F)c(C(=O)Nc2cccc(Cl)c2Cl)c1	159%
CCC(C)(C)NC(=O)C1CCN(S(=O)(=O)c2ccc3c(c2)CCCN3C(C)=O)CC1	71%
Cc1ccc(Nc2c(-c3ccsc3)nc3cccc(C)n23)cc1	19%
O=C(Nc1ccc2oc(-c3ccc4ccccc4c3)nc2c1)c1cc(Br)ccc1Cl	96%
O=C(CSc1ncc2c(n1)-c1cc(Cl)ccc1N(Cc1ccccc1)S2(=O)=O)NCCc1ccccc1	113%

SMILES	survival
CC(C)c1ccc2occ(CC(=O)Nc3ccccc3Cl)c2c1	81%
Cc1cc2c(cc1C)-n1c(-c3ccccc3)c3c(=O)n(C)c(=O)n(C)c3c1C(c1ccco1)N2 (centres undefined)	88%
Cn1c(C(=O)NCCc2ccccc2)cc2c(=O)n3ccccc3nc21	80%
COc1ccc(C2c3c(-c4c(C)cc(C)cc4O)n[nH]c3C(=O)N2Cc2ccco2)cc1 (centres undefined)	15%
CC(C)c1ccc(NC(=O)C(Cc2ccccc2)n2cccc2)cc1 (centres undefined)	13% (active)
Nc1cccc(Cl)c1N1CCOCC1	110%
CCOc1ccccc1NC(=O)c1cnn2c(C(F)F)cc(-c3ccccc3)nc12	52%
CCc1ccc(CNC(=O)c2cc3cc(S(=O)(=O)N4CCCCC4)ccc3n2C)cc1	47%
CCCCCNC(=O)C(=O)NCC(c1ccc2c(c1)OCO2)N1CCOCC1 (centres undefined)	68%
CCOc1ccccc1CNS(=O)(=O)c1cnc(N)nc1	55%
COc1ccc(C2c3c(n(C)c4ccccc34)C(=O)N2CC(=O)Nc2ccccc2Cl)cc1 (centres undefined)	135%
COc1ccc(Cn2c(SCc3ccc(C(=O)NCc4ccccc4F)cc3)nc3cccnc32)cc1	67%
O=C(NCc1ccc(Cl)cc1)c1cc2c(s1)-c1ccccc1SC2	62%
COc1ccc(CCNc2ncnc3c2cnn3-c2ccc(C)cc2)cc1	71%
O=C(Nc1nc2nc(-c3ccccc3)cc(=O)n2[nH]1)c1ccc(Cl)cc1	88%
CC1(C)CC(NC(=O)NCc2ccc3c(c2)OCO3)CC(C)(CNC(=O)NCc2ccc3c(c2)OCO3)C1 (centres undefined)	117%
NC(=O)/C=C/C(=O)Nc1ccc2c(c1)OCO2	89%
CCN(CC)C(=O)c1ccc(Nc2nnc(-c3ccc(C)c(S(=O)(=O)NC)c3)c3ccccc23)cc1	79%
O=c1c(S(=O)(=O)c2ccccc2)cn(Cc2ccc(F)cc2)c2cc(N3CCCCC3)c(F)cc12	74%
COc1ccccc1CNC(=O)CCS(=O)(=O)c1ccc2c(c1)CC(C)N2C(=O)C1CC1 (centres undefined)	0% (active)
CCOc1ccc(NC(=O)c2ccc(-c3cccc(Cl)c3C)o2)cc1	66%

SMILES	survival
Cc1ccc2ccc(C(Nc3ccccn3)c3ccccc3)c(O)c2n1 (centres undefined)	69%
Cc1ccccc1CS(=O)(=O)Cc1ccc(C(=O)NCCc2ccc(Cl)cc2)o1	88%
CCOc1ccc(S(=O)(=O)c2c(C(=O)c3ccc(C)c(C)c3)cnc3ccccc23)cc1	80%
CCCCC1CCC(C(=O)N2CC(=O)Nc3ccc(F)cc3C2c2ccc(F)cc2)CC1 (centres undefined)	77%
CCOC(=O)c1cnc2c(OC)cccc2c1N1CCN(c2ccccc2F)CC1	-14% (active)
Cc1ccc(-n2nnc(-c3nsc(NC(=O)c4ccccc4C)n3)c2C)cc1Cl	159%
Cc1c(Cl)cccc1NC(=O)Cn1cnc2nc3c(cc2c1=O)CCCC3	131%
COc1cc(OC)c(C2Nc3c(C)cccc3-c3cc(C)nn32)cc1OC (centres undefined)	142%
CCN(CC)CCCNC(=O)c1nn(-c2ccc(OC)c(Cl)c2)c(=O)c2c1c1ccccc1n2C	80%
Cc1ccc(-c2nc(CS(=O)(=O)CC(=O)N3CCN(c4cccc(C)c4C)CC3)c(C)o2)cc1	129%
COCCCNC(=O)CSc1nc2c(sc3ccccc32)c(=O)n1CCc1ccc(OC)c(OC)c1	-6% (active)
O=C(NCc1ccccc1Cl)c1ccc(CSCc2ccccc2Cl)o1	66%
COc1ccc(-c2cn3c(n2)sc2cc(C(=O)Nc4c(C)cccc4C)ccc23)cc1	83%
CCOC(=O)CC(NC(=O)CCc1c(C)nc2cc(-c3ccccc3)nn2c1C)c1ccc(C)cc1 (centres undefined)	128%
COc1ccc(-c2c3c(=O)n(C)c(=O)n(C)c3c3n2-c2ccccc2NC3c2ccc(O)cc2O)cc1 (centres undefined)	-8% (active)
CC1=C(c2ccc(C)c(C)c2)S(=O)(=O)N=C1N1CCC(C(=O)N2CCC(C(N)=O)CC2)CC1	-4% (active)
CC(C)c1ccc(Nc2c(-c3ccccc3O)nc3cnccn23)cc1	61%
COc1ccc(CNS(=O)(=O)c2cnc(N)nc2)cc1	-4% (active)
O=C(CN(C(=O)c1csnn1)c1ccccc1)NCc1ccc2c(c1)OCO2	114%
COc1cccc(/C=N/NC(=O)c2cccc(C)c2)c1O	1% (active)
Cc1ccc(Cn2c(=N)n(CC(=O)c3ccccc3)c3ccccc32)cc1	107%

Source: PubChem BioAssay AID463173 (ICCB-Longwood Screening Facility, Harvard Medical School, 2010)
